Measured values: ChEMBL document CHEMBL3988442, “University of Dundee, Small-Polar-MMV Screening Library” (2021)
Hit rate of the full screen: of about 48,000 compounds, about 13,000 (27%) showed an effect of 50% or more. This is one part of the list.

System: Wolbachia pipientis
Test: Anti-Wolbachia Cell-Based Screen
Assay type: functional
Design: scale not given: in the data most compounds retested in dose-response had high values
Settings: 5 µM

| Structure (SMILES) | Percent Effect [%] |
| --- | --- |
| CC(C)(O)CCc1ccc(C(=O)N2CCN(CC3CCCC3)CC2)cc1 | -6.284 |
| CCNC(=O)[C@@H]1C[C@H](NC(=O)Cc2ccsc2)CN1Cc1ccc(C)o1 | 8.656 |
| COc1ccccc1OCCCN1CCNC1=O | 93.18 |
| Cc1cc(C)n(CC(=O)N2CCC(NS(C)(=O)=O)CC2)n1 | -12.4 |
| Cc1ccc(N2CCCC(NCC(=O)Nc3cc(C)no3)C2)nn1 (stereo not given) | 8.409 |
| COc1cc(CN2CCCC(Nc3cccc(F)c3)C2)cc(OC)c1O (stereo not given) | 11.19 |
| N#Cc1ccc(CN2CCc3sccc3C2)c(F)c1 | 2.911 |
| CCCNC(=O)c1cc2c(s1)CCN2c1ncccn1 | 122.6 |
| CCCc1nnc2sc(C3CCN(CCOC)CC3)nn12 | 91.66 |
| O=C(NCCNc1cnccn1)N1CCN(Cc2cccnc2)CC1 | 1.12 |
| CCNc1ncc(C(=O)NC2COC3(CCCC3)C2)cn1 (stereo not given) | -5.692 |
| CN(C)c1ccc(C(=O)NCCCc2ccccn2)cn1 | 11.7 |
| CC(C)N1CC[C@@H]2[C@H](COCC3CC3)CN(C)C(=O)[C@@H]2CC1.O=C(O)C(F)(F)F | -0.4638 |
| Cc1cc(CN2CCN(c3nn4cc(C)nc4s3)CC2)on1 | 9.459 |
| COCCN(Cc1ccccn1)C(=O)Nc1cccnc1N1CCCC1 | -3.62 |
| O=C(NCCc1cccc(F)c1)NCC(O)c1cccc(F)c1 (stereo not given) | 4.017 |
| CC(C)c1csc(C2CCCN(C(=O)c3ccc[nH]3)C2)n1 (stereo not given) | 7.741 |
| O=C1CC2(CCN(CCCO)CC2)CN1Cc1ccc(F)c(F)c1 | 111.9 |
| CC(C)N1CCCC2(CCN(C(=O)COCC(F)(F)C(F)F)C2)C1=O (stereo not given) | -9.489 |
| Cc1ccc(CN2CCn3c(COc4cccnc4)cnc3C2C)o1.O=C(O)C(F)(F)F.O=C(O)C(F)(F)F (stereo not given) | 105.5 |
| CN(C)CC(=O)N1CCC2(CC1)CN(Cc1cccnc1)C(=O)CO2 | 109.2 |
| CC(C)NC(=O)C1CN(Cc2ccsc2)Cc2ccnn2C1.O=C(O)C(F)(F)F.O=C(O)C(F)(F)F (stereo not given) | 1.409 |
| N#CCCCOc1cccc(CN2CCCC2c2ccc[nH]2)c1 (stereo not given) | -9.513 |
| Cc1nc(N(C)C)nc(C)c1NC(=O)c1ccco1 | 16.89 |
| NC(=O)[C@@H]1Cc2ccccc2CN1CCC(=O)N1CCOCC1 | 8.62 |

| Structure (SMILES) | Percent Effect [%] |
| --- | --- |
| CCc1cnc2c(c1Nc1ccccc1OC)c(=O)n(C)c(=O)n2C | 117.3 |
| CCN1Cc2cc(F)ccc2N(C(=O)C2CCC2)CCC1=O | 113.5 |
| CN(Cc1csc(-c2cccs2)n1)C(=O)CCn1ccccc1=O | -2.021 |
| CCOCc1ccccc1CNc1ccc2nncn2n1 | -4.273 |
| CN(C)CCN(C)c1nc(CCc2ccccc2)nc2c1cnn2C | 4.899 |
| CC1c2ncc(Cn3cncn3)n2CCN1C(=O)c1ccccn1 (stereo not given) | 114.5 |
| O=C(C1CN(CC2CCOCC2)CC12CCOCC2)N1CCOCC1.O=C(O)C(F)(F)F (stereo not given) | 5.554 |
| O=C([C@@H]1Cc2[nH]cnc2CN1Cc1cc2ccccc2o1)N1CCCC1 | 9.512 |
| CCN(CC)C(=O)CC[C@@H]1CNC(=O)[C@@H]2C[C@H](NC(=O)C3CC3)CN12 | -0.8785 |
| Cc1cc(NCc2cccnc2)n2nc(C)cc2n1 | 12.04 |
| N#Cc1ccccc1CNC(C(=O)N1CCOCC1)c1ccccc1 (stereo not given) | -7.429 |
| COc1cccc2c1N(CC(=O)Nc1ccc(Cl)cn1)CCC2 | 8.099 |
| O=C(C1CC(=O)N(c2n[nH]c3cc(Br)ccc23)C1)N1CCOCC1 (stereo not given) | 93.25 |
| CCCC(NC(=O)c1cc(C)n(C2CC2)c1C)c1nnn[nH]1 (stereo not given) | 4.085 |
| CCCC(C)(C)NC(=O)c1ccc(CC2CC(=O)NC2=O)cc1 (stereo not given) | -6.168 |
| NC(=O)C1CCN(C(=O)c2cc(S(=O)(=O)N3CCCC3)cs2)CC1 | 4.91 |
| Cc1nc(CN2CCCC2c2noc(C(C)C)n2)oc1C (stereo not given) | 98.12 |
| NC(=O)COc1ccc(CN2CC[C@@]3(O)CCCC[C@H]3C2)cc1Cl | 11.68 |
| CO[C@@H]1CO[C@@]2(CCCN(C(=O)C3CC=CC3)C2)C1 | 95.67 |
| CC(=O)N1CCO[C@@H]2CN(Cc3ccccc3F)C[C@@H]2C1.O=C(O)C(F)(F)F | 102.5 |
| CNc1cc(-c2cc(OC)c(OC)c(OC)c2)ncn1 | 63.03 |
| CCc1nccn1-c1cncc(C2CCCN2Cc2ccc(F)cc2)n1 (stereo not given) | -3.137 |
| CC(c1nc(C2CC2)no1)N1CCN(CC(=O)N2CCOCC2)CC1 (stereo not given) | 99.5 |
| Cn1cc(CN2CCC3(C2)CN(Cc2ccsc2)C3)cn1.O=C(O)C(F)(F)F.O=C(O)C(F)(F)F | -10.11 |
| Cc1ccc(CN(Cc2c[nH]cn2)C2CC(C)(C)NC(C)(C)C2)o1.O=C(O)CC(O)(CC(=O)O)C(=O)O | 1.098 |

| Structure (SMILES) | Percent Effect [%] |
| --- | --- |
| CO[C@H]1CC[C@H]2[C@H]1OCCN2C(=O)C1=CCCC1 | 2.583 |
| Cc1nc(NC2CCN(S(=O)(=O)c3ccccc3)CC2)[nH]c(=O)c1C | 93.81 |
| COc1cccc(OCCNS(=O)(=O)Cc2ccccc2)c1 | 102.8 |
| CCc1nc(CN2CCCC(Cn3nc(C)nc3C)C2)no1 (stereo not given) | 81.07 |
| Cc1nc(-c2c(-c3ccccc3)ncn2CCCN2CCOCC2)c[nH]1 | -4.456 |
| CCOCCn1c(=O)[nH]c2cc(C(=O)N(C)Cc3ccno3)ccc21 | 10.95 |
| CN(C)C(=O)N1CCC2(CCCN(CCOc3ccccc3)C2)C1.O=C(O)C(F)(F)F (stereo not given) | 102.1 |
| O=C(Nc1c(N2CCCC2)cccc1N1CCCC1)c1cnccn1 | -1.067 |
| CN(Cc1nnc2n1CCC2)C(=O)Cc1ccc2c(c1)OCCO2 | -1.07 |
| COCCN1CCN(CCCc2nnnn2-c2ccccc2)CC1 | -6.154 |
| CO[C@H]1C[C@@H](O)C12CCN(C(=O)c1cccc(CCC(C)(C)O)c1)CC2 | -1.029 |
| Cc1ncc(-c2ccnc(N3CCCCC3)n2)c(=O)[nH]1 | 2.763 |
| COCCN1CC2(CCOCC2)c2cc(NC(=O)C3CC=CC3)ccc21.O=C(O)C(F)(F)F | 98.06 |
| COc1cc2ccccc2cc1C(=O)N1CCCC(c2nncn2C)C1 (stereo not given) | 138.9 |
| COc1cccc(CNc2cnn(C)c(=O)c2Cl)c1 | -15.43 |
| Cc1noc([C@@H]2C[C@H]3OCC[C@H]3N(S(=O)(=O)c3cccnc3)C2)n1.O=C(O)C(F)(F)F | -2.374 |
| OCCN1CCCCC1C1OCCO1 (stereo not given) | 89.19 |
| CCNC(c1ccc(Br)cc1)c1cccnc1 (stereo not given) | 106.3 |
| Cc1nc(CN(C)Cc2nc(-c3ccccc3)no2)co1 | -6.169 |
| O=c1cc(CN2CCC(CCc3ccc(O)cc3)CC2)[nH]c(=O)[nH]1 | -18.62 |
| COCCN1CCC(CNC(=O)C2(S(C)(=O)=O)CCCC2)CC1 | -5.804 |
| Cc1cc(C#N)ccc1S(=O)(=O)N1CCN(C)Cc2ccccc21 | 3.182 |
| O=C(Cn1nc(-c2cccs2)ccc1=O)N1CCCCCC1 | 16.15 |
| CN(CCCc1cnn(C)c1)C(=O)Nc1cccc2[nH]ncc12 | -6.714 |
| CCN(CC)C(=O)CSc1ccc(C(F)(F)F)cn1 | 0.9721 |

| Structure (SMILES) | Percent Effect [%] |
| --- | --- |
| O=C(Nc1ccc(F)cc1)NC1(CCO)CCOCC1 | -10.62 |
| O=C(NC1CCCCC1)c1cc(Br)cnc1N1CCCCC1 | 116.3 |
| Cc1cn2c(=O)c(-c3ccnc(NC4CCOCC4)n3)cnc2s1 | 101.9 |
| CCCc1nnc(N(C)CC2CCN(CC(C)C)CC2)o1 | -8.883 |
| CC(=O)NCc1ccc(-n2ccnc2C)nc1 | 28.24 |
| O=C(CC1CCN(CCc2ccccc2)CC1)N1CCCOCC1 | 161.2 |
| CCC(=O)Nc1ccc2c(ccn2CCOC)c1 | 8.893 |
| CCN1C(=O)[C@H]2CN(CC(C)C)C[C@H]2C12CCN(S(C)(=O)=O)CC2.O=C(O)C(F)(F)F | 7.177 |
| COc1ccc(-c2ncc(-c3nccn3CCN(C)C)cn2)cc1 | -4.545 |
| CC(C)(C)S(=O)(=O)c1ccc(N2CCN(c3ccccc3)CC2)nn1 | 15.82 |
| Cc1noc(C)c1C(=O)N1CCCC1(C)C(=O)NC1CCCC1 (stereo not given) | 82.14 |
| O=C(NC1CC1)C1CCN(c2cccc(C(F)(F)F)n2)CC1 | -5.657 |
| COc1cccc(CCC2CCCN(C(=O)c3cnccn3)C2)c1 (stereo not given) | -42.01 |
| O=C(Cc1cccc(F)c1)N1CCCCC1c1ccn2ccnc2n1 (stereo not given) | 7.751 |
| O=C(NC1(c2nccs2)CCCC1)c1cc(C2CC2)on1 | -6.868 |
| CC(=O)Nc1ncc(S(=O)(=O)N2CCN(C3CCCCC3)CC2)s1 | -4.636 |
| NC(=O)c1cccc(C2CCN(c3ncccn3)CC2)n1 | 105.7 |
| O=C(Cn1cccnc1=O)NCC1Cc2ccccc2O1 (stereo not given) | -8.588 |
| O=C(C1CN(CC2CC2)CC12CCOCC2)N1CCOCC1.O=C(O)C(F)(F)F (stereo not given) | 0.7969 |
| CCc1ccc(CN2C[C@@H]3OCCN(c4ccnc(N(C)C)n4)[C@@H]3C2)o1.O=C(O)C(F)(F)F | 11.89 |
| CCCS(=O)(=O)N1CCC2(CC1)CCn1c(-c3cnn(C)c3)cnc12.O=C(O)C(F)(F)F | -1.785 |
| CN(CCC#N)C(=O)CSc1cc(F)ccc1F | 10.19 |
| CC1CN(C)CCN1C(=O)c1cnn(-c2ccc(Cl)cc2)c1 (stereo not given) | 3.844 |
| CC(C)C1CN(Cc2cnc(N(C)C)nc2)CCCN1CC1CC1 (stereo not given) | -7.489 |
| CCCc1nnc(N2CCN(c3ccccc3Cl)CC2)o1 | 94.38 |
